Test results reported in PubChem BioAssay (NCI).
Compounds without any hit were thinned out: in the full panel of roughly 83,000, 20% have a hit.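 96-well plates, one dose, 48 hours. Percent growth reported; active if below 10.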 Activity calls are given as the source filed them.

Assays:
Assay in all cases: NCI-60 one-dose screen, 48 h (100 = growth as untreated, 0 = no growth, -100 = all killed)
HCT-15 colon = conditions: 10 µM unless noted
HT29 colon = conditions: 10 µM unless noted
SNB-19 CNS = conditions: 10 µM unless noted
U251 CNS = conditions: 10 µM unless noted
PC-3 prostate = conditions: 10 µM unless noted
SK-MEL-5 melanoma = conditions: 10 µM unless noted
UACC-62 melanoma = conditions: 10 µM unless noted
LOX IMVI melanoma = conditions: 10 µM unless noted
SK-MEL-28 melanoma = conditions: 10 µM unless noted
SK-MEL-2 melanoma = conditions: 10 µM unless noted
EKVX NSCLC = conditions: 10 µM unless noted
SN12C renal = conditions: 10 µM unless noted
UO-31 renal = conditions: 10 µM unless noted
TK-10 renal = conditions: 10 µM unless noted
ACHN renal = conditions: 10 µM unless noted
A498 renal = conditions: 10 µM
HL-60(TB) leukemia = conditions: 10 µM unless noted
CCRF-CEM leukemia = conditions: 10 µM unless noted
SNB-75 CNS = conditions: 10 µM unless noted
CAKI-1 renal = conditions: 10 µM unless noted

Measured: growth

COc1cc2c(=O)n(C3CCCCCCC3)c3c4cc[nH]c4ncc3c2cc1OC
active: A498 renal 4.93%
inactive: HCT-15 colon 62.4% | HT29 colon 66.8% | SNB-19 CNS 55.2% | U251 CNS 12.7% | PC-3 prostate 65.8% | SK-MEL-5 melanoma 64.2% | UACC-62 melanoma 89.1% | LOX IMVI melanoma 41.5% | SK-MEL-28 melanoma 85.5% | SK-MEL-2 melanoma 78.7% | EKVX NSCLC 71.6% | SN12C renal 49.8% | UO-31 renal 22.5% | TK-10 renal 30.8% | ACHN renal 40.9% | HL-60(TB) leukemia 57.6% | CCRF-CEM leukemia 44.9%

COc1cc([C@@H]2c3cc4c(cc3[C@H](OC(C)=O)[C@H]3COC(=O)[C@@H]23)OCO4)cc(OC)c1OC
inactive: HCT-15 colon 11.8% | PC-3 prostate 15% | UACC-62 melanoma 18.5% | LOX IMVI melanoma 27.3% | SK-MEL-28 melanoma 48.6% | SK-MEL-2 melanoma 40.2% | EKVX NSCLC 33.1% | UO-31 renal 38.9% | TK-10 renal 41.8% | ACHN renal 29.8% | CCRF-CEM leukemia 22.6%
active: HT29 colon 1.62% | SNB-75 CNS 4.62% | U251 CNS 8.16% | SK-MEL-5 melanoma -20.9% | A498 renal -15.7% | HL-60(TB) leukemia -1.71%

COc1ccc(C/C(C)=C(\c2ccc(OCCN3CCOCC3)cc2)c2ccc(OC(=O)Cc3ccccc3)cc2)cc1
inactive: SNB-19 CNS 13.8% | EKVX NSCLC 17.9%
active: HCT-15 colon -23.7% | HT29 colon -89.7% | U251 CNS -97.3% | PC-3 prostate -1% | SK-MEL-5 melanoma -91.9% | UACC-62 melanoma -87.7% | LOX IMVI melanoma -94.1% | SK-MEL-28 melanoma -80.6% | SK-MEL-2 melanoma -80.6% | SN12C renal -73.7% | UO-31 renal -84.6% | TK-10 renal -46.1% | ACHN renal -3.31% | CAKI-1 renal 7.71% | A498 renal -90.5% | HL-60(TB) leukemia -59.3% | CCRF-CEM leukemia -13.7%

C1CCC2(CC1)OOCNCOO2
active: LOX IMVI melanoma -76.6%
inactive: HCT-15 colon 99.3% | HT29 colon 97.7% | SNB-19 CNS 113% | U251 CNS 105% | PC-3 prostate 98% | SK-MEL-5 melanoma 93.5% | UACC-62 melanoma 113% | SK-MEL-2 melanoma 102% | EKVX NSCLC 99% | SN12C renal 110% | UO-31 renal 93.6% | TK-10 renal 91.3% | ACHN renal 110% | A498 renal 97.4% | HL-60(TB) leukemia 71.7% | CCRF-CEM leukemia 99.5%

Clc1cccc(NCOOC2(OOCNc3cccc(Cl)c3)CCCCC2)c1
active: LOX IMVI melanoma -86.1% | UO-31 renal -73.7%
inactive: HCT-15 colon 70.2% | HT29 colon 74.5% | SNB-19 CNS 90.2% | U251 CNS 61.4% | PC-3 prostate 77.6% | SK-MEL-5 melanoma 71.4% | UACC-62 melanoma 34.3% | SK-MEL-28 melanoma 100% | SK-MEL-2 melanoma 80.8% | EKVX NSCLC 55.1% | TK-10 renal 86.3% | ACHN renal 38.8% | CAKI-1 renal 12.3% | A498 renal 61% | HL-60(TB) leukemia 39.1% | CCRF-CEM leukemia 36.7%

CC(C)(NC(=O)O[C@@H]1CN2CCC1CC2)c1csc(-c2ccc(F)cc2)n1
inactive: HCT-15 colon 102% | SNB-75 CNS 67.2% | SNB-19 CNS 97.9% | PC-3 prostate 99.5% | SK-MEL-5 melanoma 99.2% | UACC-62 melanoma 87.9% | LOX IMVI melanoma 90.5% | SK-MEL-28 melanoma 103% | SK-MEL-2 melanoma 108% | EKVX NSCLC 89.5% | SN12C renal 95.4% | UO-31 renal 81.1% | TK-10 renal 91.9% | ACHN renal 98.4% | A498 renal 90.6% | HL-60(TB) leukemia 90% | CCRF-CEM leukemia 98.3%

CN1C(=O)C(=Cc2cn(CCCCCCn3c4ccccc4c(=O)c4ccccc43)c3ccccc23)C(=O)N(C)C1=O
inactive: HCT-15 colon 92.1% | SNB-75 CNS 91.4% | SNB-19 CNS 104% | U251 CNS 99.2% | PC-3 prostate 89.8% | SK-MEL-5 melanoma 94.3% | LOX IMVI melanoma 93% | SK-MEL-2 melanoma 92.8% | SN12C renal 104% | UO-31 renal 65.6% | TK-10 renal 111% | ACHN renal 92.9% | CCRF-CEM leukemia 109%

CC[C@H](C)[C@H](NC(=O)C12C3C4C1C1C2C3C41NC(C)=O)C(=O)N(C)[C@H](C[C@@H](OC(C)=O)c1nc(C(=O)N[C@@H](Cc2ccccc2)C[C@H](C)C(=O)OC)cs1)C(C)C (stereo not given in full)
inactive: HCT-15 colon 24.8% | SNB-75 CNS 38.6% | SNB-19 CNS 56.1% | PC-3 prostate 11.3% | LOX IMVI melanoma 14.9% | SK-MEL-28 melanoma 59.6% | SK-MEL-2 melanoma 49.2% | EKVX NSCLC 38.6% | SN12C renal 25.6% | UO-31 renal 59.8% | TK-10 renal 62% | ACHN renal 36.6% | CAKI-1 renal 74.1% | CCRF-CEM leukemia 12.2%
active: U251 CNS 9.8% | SK-MEL-5 melanoma -13.4% | A498 renal -10.4% | HL-60(TB) leukemia -13.3%

COc1ccc2c(c1)c(C1(O)CC(CSC#N)OC1=O)cn2C(=O)c1ccc(Cl)cc1 (stereo not given)
inactive: HCT-15 colon 98.7% | SNB-75 CNS 83.7% | SNB-19 CNS 99.3% | U251 CNS 102% | PC-3 prostate 96.2% | SK-MEL-5 melanoma 111% | UACC-62 melanoma 88.6% | LOX IMVI melanoma 97.8% | SK-MEL-28 melanoma 150% | SK-MEL-2 melanoma 80% | EKVX NSCLC 89.6% | SN12C renal 94% | UO-31 renal 78.5% | TK-10 renal 103% | ACHN renal 94.5% | A498 renal 153% | HL-60(TB) leukemia 94.6% | CCRF-CEM leukemia 82%

COc1cc([N+](=O)[O-])c2nc(C)ccc2c1[N+](=O)[O-]
inactive: HCT-15 colon 92.9% | SNB-75 CNS 109% | SNB-19 CNS 95.2% | U251 CNS 90% | PC-3 prostate 93.9% | SK-MEL-5 melanoma 93.6% | LOX IMVI melanoma 71.5% | SK-MEL-28 melanoma 103% | SK-MEL-2 melanoma 102% | EKVX NSCLC 112% | SN12C renal 89% | UO-31 renal 74.9% | TK-10 renal 122% | CAKI-1 renal 104% | CCRF-CEM leukemia 91.3%

CN[C@]1(c2ccccc2Cl)CCCC[C@H]1NCCCN1CCN(C)CC1
inactive: HCT-15 colon 99% | SNB-75 CNS 82% | SNB-19 CNS 102% | U251 CNS 103% | PC-3 prostate 91.5% | SK-MEL-5 melanoma 97.7% | UACC-62 melanoma 104% | LOX IMVI melanoma 96.4% | SK-MEL-28 melanoma 112% | SK-MEL-2 melanoma 103% | EKVX NSCLC 92% | SN12C renal 97.4% | UO-31 renal 76.3% | TK-10 renal 96.4% | ACHN renal 108% | CAKI-1 renal 87.3% | HL-60(TB) leukemia 93.9% | CCRF-CEM leukemia 99.6%

O=C(CCCC1CCCCC1)OCC(Cl)(Cl)Cl
inactive: HCT-15 colon 108% | SNB-75 CNS 101% | SNB-19 CNS 106% | U251 CNS 97% | PC-3 prostate 91.4% | SK-MEL-5 melanoma 107% | LOX IMVI melanoma 101% | SK-MEL-28 melanoma 113% | SK-MEL-2 melanoma 109% | EKVX NSCLC 105% | SN12C renal 106% | UO-31 renal 91.1% | TK-10 renal 98.7% | A498 renal 60.6% | HL-60(TB) leukemia 100%

COc1ccc(/C=C\c2cc(OC)c(OC)c(OC)c2)cc1NC(=O)/C=C/c1ccc(OC)c(OC)c1
inactive: HCT-15 colon 29.7% | SNB-75 CNS 16% | SNB-19 CNS 36.6% | U251 CNS 35.4% | PC-3 prostate 31.7% | UACC-62 melanoma 36.6% | LOX IMVI melanoma 30.8% | SK-MEL-28 melanoma 51.8% | SK-MEL-2 melanoma 66.9% | EKVX NSCLC 55.1% | SN12C renal 43.5% | UO-31 renal 41.6% | TK-10 renal 91% | ACHN renal 42% | CCRF-CEM leukemia 12.1%
active: SK-MEL-5 melanoma 5.07% | A498 renal -1.67% | HL-60(TB) leukemia -24.9%

CCOC(=O)[C@@H](C)C[C@H](Cc1ccccc1)NC(=O)c1csc([C@@H](C[C@H](C(C)C)N(C)C(=O)[C@@H](NC(=O)[C@H]2CCCCN2C)C(C)(C)CC)OC(C)=O)n1
active: HCT-15 colon 8.77% | SNB-75 CNS -5.95% | U251 CNS 9.55% | SK-MEL-5 melanoma -15.3% | SK-MEL-2 melanoma 2.19% | SN12C renal 9.13% | UO-31 renal 7.43% | HL-60(TB) leukemia -33.4% | CCRF-CEM leukemia 3.47%
inactive: SNB-19 CNS 17.6% | PC-3 prostate 24.1% | UACC-62 melanoma 33.1% | LOX IMVI melanoma 14.3% | SK-MEL-28 melanoma 38.6% | EKVX NSCLC 37.4% | TK-10 renal 29.3%

COP(=O)(OC)C(O)c1ccc(Cl)cc1 (stereo not given)
inactive: HCT-15 colon 102% | SNB-75 CNS 89.4% | SNB-19 CNS 110% | U251 CNS 104% | PC-3 prostate 94.3% | UACC-62 melanoma 101% | LOX IMVI melanoma 96.8% | SK-MEL-28 melanoma 109% | SK-MEL-2 melanoma 109% | EKVX NSCLC 98.4% | SN12C renal 108% | UO-31 renal 83.3% | TK-10 renal 96.5% | A498 renal 98.5% | HL-60(TB) leukemia 98.9% | CCRF-CEM leukemia 112%

OCCCCCNC1CCCCC1
inactive: HCT-15 colon 96.1% | SNB-75 CNS 101% | SNB-19 CNS 112% | U251 CNS 101% | PC-3 prostate 101% | SK-MEL-5 melanoma 96.7% | UACC-62 melanoma 102% | LOX IMVI melanoma 101% | SK-MEL-28 melanoma 95% | SK-MEL-2 melanoma 80.7% | SN12C renal 105% | UO-31 renal 87.5% | TK-10 renal 86.5% | ACHN renal 94.1% | CAKI-1 renal 101% | A498 renal 105% | HL-60(TB) leukemia 91.7%
